Bioassay records as filed in PubChem BioAssay.
Compounds with a hit are over-represented: about 7.4% of the library has one in this group of screens.
ELG1 genotoxic: inducers of genotoxicity in HEK293T ELG1-luciferase cells; HEK293T ELG1-luciferase reporter, luminescence, 16 h; Potency, µM (titrated, usually from 46 µM), without a hit: at the top dose activity change, positive = activation, most hits filed as activators; 1.3% of 330,000 active; note: % of control where 0% means no effect; nearly all actives have a fitted effect of over 60% in size
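Reporter readout depends on ELG1 protein level, which increases with genetic stress. After 16 hr compound exposure at 37 °C, luciferase activity was quantified using ONE-Glo.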
SMN2 splice up: SMN2 splice variant enhancement; HEK293 SMN2-luciferase splicing reporter, luminescence, 30-36 h; Potency, µM (titrated, usually from 46.1 µM), for the others: at the highest dose activity change, positive = activation, usual class: activators; 2.8% of 210,000 active; AID 1458; note: % of control where 0% means no effect; nearly all actives have a fitted effect of over 55% in size
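HEK293 cells carry an SMN2 […]–luciferase reporter in which exon 7 inclusion puts luciferase in frame. Cells were plated 10-12 h before compound addition, then incubated 30-36 h at 37C. ONE-Glo luminescence was read; sodium butyrate at 4.5 mM final served as control.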
FLuc modulator: inhibits or activates purified firefly luciferase, miR-21 counter-screen. P08659. purified FLuc, Km substrates, luminescence inhibition. 6.9% of 360,000 active. Potency, µM (titrated, usually from 57.5 µM), for inactives: at the highest dose activity change, negative = inhibition, actives largely listed as inhibitors. AID 588342;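 note: plate controls were vehicle for no effect and reference inhibitor for full effect; nearly all actives have a fitted effect of over 55% in size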
Target sequence (P08659 whole entry, looked up): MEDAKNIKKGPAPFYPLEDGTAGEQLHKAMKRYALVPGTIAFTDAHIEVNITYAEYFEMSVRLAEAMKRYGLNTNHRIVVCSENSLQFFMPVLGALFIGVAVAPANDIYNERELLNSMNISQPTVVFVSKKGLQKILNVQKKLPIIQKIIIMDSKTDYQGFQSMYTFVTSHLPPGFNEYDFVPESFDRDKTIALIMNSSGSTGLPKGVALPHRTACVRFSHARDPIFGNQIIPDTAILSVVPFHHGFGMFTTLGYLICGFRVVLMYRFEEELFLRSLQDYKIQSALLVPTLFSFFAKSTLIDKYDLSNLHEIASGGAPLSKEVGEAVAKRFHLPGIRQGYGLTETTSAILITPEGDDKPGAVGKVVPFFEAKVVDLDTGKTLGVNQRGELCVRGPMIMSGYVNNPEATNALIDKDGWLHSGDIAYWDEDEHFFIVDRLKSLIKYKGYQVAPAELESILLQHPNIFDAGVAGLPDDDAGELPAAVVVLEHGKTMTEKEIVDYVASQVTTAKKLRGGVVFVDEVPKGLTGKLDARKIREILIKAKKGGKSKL
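Purified P. pyralis luciferase, 10 nM final, with Km-level 10 uM D-luciferin and 10 uM ATP in 50 mM Tris acetate pH 7.5, 10 mM Mg acetate, 0.01% Tween-20, 0.05% BSA; 6-point qHTS titration about 60 µM downward; luminescence read.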
Luc counter: Kinase-Glo luciferase inhibition (counter-screen) | AID 1379 | Kinase-Glo luciferase, ATP luminescence, 8 min | Potency, µM (top dose mostly 38.3 µM), for inactives: at the highest dose activity change, negative = inhibition, usual class: inhibitors | Q27757 | 0.28% of 200,000 active; note: % is set by controls: 0 for no effect and ±100 for the full control effect; nearly all actives have a fitted effect of over 60% in size
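Inhibition of Kinase-Glo luciferase light generation was assessed at 10 uM ATP in pH 7.2 imidazole buffer, with luminescence measured after eight minutes at ambient temperature.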
NPC1 promoter act: NPC1 promoter activation | 2.4% of 320,000 active | Huh7 NPC1 promoter luciferase reporter, 24 h | Potency, µM (top dose mostly 9.22 µM), inactives show top-dose activation, most hits filed as activators; note: % of control where 0% means no effect; nearly all actives have a fitted effect of over 60% in size
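Compounds in DMSO were transferred onto Huh7 NPC1-luciferase reporter cells pre-incubated 2 h; after 24 h at 37 °C, Amplite reagent was dispensed and luminescence recorded 10 min later.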
Rab9 prom act: activators of Rab9 promoter; Huh7 Rab9 promoter-luciferase reporter, luminescence, 24 h; Potency, µM (doses to about 9.22 µM), inactives show at the highest dose activation, negative = inhibition, hits mostly activators; 2.8% of 320,000 active; AID 485297; note: % of control where 0% means no effect; nearly all actives have a fitted effect of over 60% in size
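Using Huh7 cells stably transfected with Rab9 promoter–luciferase, compounds were incubated 24 h at 37 °C, 5% CO2; luciferase luminescence was read 10 min after reagent addition.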
The depositor's hits bear a star; ? = inconclusive; . = no result shown; [ ] = dose if it differs, or a comment. Calls come from the whole dose curve; as a rule, active = well fitted curve in the direction sought with a large enough effect; inconclusive = small, poorly fitted or top-dose-only effect, or another doubt; inactive = no such curve, though single readings can be large; an effect the other way counts as inactive or inconclusive. Potency is the fitted concentration of half-maximal effect.

SMILES | ELG1 genotoxic | SMN2 splice up | FLuc modulator | Luc counter | NPC1 promoter act | Rab9 prom act
Cc1noc(C(=O)Nc2sc3c(c2C#N)CCC3)c1Cl | 2.0% | -62.3% | 15.1µM* | 17.8% | 26.7% | 14.8%
C=CCN1C(=O)NC(=O)C(Cc2ccc(OC)c(OC)c2)C1=O (configuration not stated) | -5.1% | 17.2% | -4.7% | -4.5% | 0.6% | -2.5%
CCC12CCN(CCc3ccc([N+](=O)[O-])cc3)CC1Oc1c(O)cccc12 (configuration not stated) | . | . | 2.2% | . | . | .
O=P(O)(OP(=O)(O)c1ccccc1)c1ccccc1 (tested in a mixture with another compound) | . | 4.3%[9.22 µM] | . | -3.5%[7.66 µM] | . | .
CCOc1ccc(NC(=O)c2ccc(NC(=O)COC(=O)Cc3ccccc3)cc2)cc1 | ? | 20µM* | -13.6% | 0.4% | ? | ?
CC(C)c1cc2c(c(O)c1O)[C@@]1(C(=O)O)CCCC(C)(C)[C@@H]1CC2 | . | . | . | 0.8%[39.9 µM] | . | .
COc1c(C(C)(C)C)cc([N+](=O)[O-])c(C)c1[N+](=O)[O-] | . | -7.2% | . | . | . | .
C/C=C/C/C=C/CCC(=O)[C@H]1O[C@H]1C(N)=O | . | -106.1% | . | . | . | .
O=C(NNc1c(F)c(F)cc(F)c1F)c1cc2ccccc2oc1=O | ? | 22.0% | ? | -0.9% | ? | 3.16µM*
COC(=O)C(O)(c1ccc(NC(=O)c2cccs2)cc1)C(F)(F)F (configuration not stated) | 16.5% | . | 15.1µM* | . | 25.9% | ?
OCC[n+]1c2ccccc2nc2ccc(N3CCOCC3)cc21 | -10.0% | . | 26.9µM* | . | -3.2% | -3.9%
N#CC(C(=O)C12CC3CC(CC(C3)C1)C2)c1nc2ccccc2[nH]1 (configuration not stated) | 0.6% | -33.2% | 10.7µM* | -2.1% | -5.7% | 4.2%
CCC12CCN(CC3CC3)CC1Oc1c(C)cccc12 (configuration not stated) | . | . | 3.9% | . | . | .
N[C@@H](Cc1c[nH]c2cc([N+](=O)[O-])ccc12)C(=O)O | . | -3.5%[9.22 µM] | . | -6.5%[7.66 µM] | . | .
CN(C)C(=O)Oc1ccc2c(c1)O/C(=C\c1cccc(Cl)c1)C2=O | 13.0% | . | 26.9µM* | . | ? | ?
O=C(Nc1cccc(Cl)c1)OC1CN2CCC1CC2 (configuration not stated) | -14.0% | . | 13.5µM* | . | 19.2% | 17.8%
O=C(O)CCn1cc(C=C2C(=O)NC(=S)NC2=O)c(-c2cccc(Cl)c2)n1 | 2.6% | . | 21.3µM* | -7.4% | -4.1% | 1.9%
COC1C=CC23c4cc5c(cc4CN(CC2O)C3C1)OCO5 (configuration not stated) | . | -85.4% | . | -5.7% | . | .
Cc1cc(N2CCCCC2)nc2ccc(NC(=O)CCC(=O)N3CCN(c4cccc(Cl)c4)CC3)cc12 | . | -12.9% | ? | . | . | .
NCCSC(c1ccccc1)c1ccccc1 | . | -9.7%[9.22 µM] | . | 0.1%[7.66 µM] | . | .
Cc1ccc(O)cc1C | . | 0.9% | . | . | . | .
Cc1cc2oc(=O)cc(-c3cc4ccccc4o3)c2cc1OC(=O)N(C)C | 1.1% | . | 2.4% | . | -13.4% | -4.6%
CN(C)C(=O)Oc1ccc2c(c1)O/C(=C\c1ccc(Cl)cc1)C2=O | ? | . | ? | . | ? | 4.47µM*
N#CS.N=C=S.N=C=S.[Cu].[NH2-].[NH2-].[NH2-].[NH2-].c1ccc2ncccc2c1 | . | -8.6%[9.22 µM] | . | -2.2%[7.66 µM] | . | .
COC(=O)Nc1cccc(OC(=O)Nc2cccc(C)c2)c1 | . | 20.5% | . | . | . | .
SMILES | ELG1 genotoxic | SMN2 splice up | FLuc modulator | Luc counter | NPC1 promoter act | Rab9 prom act
COc1ccc(N=Cc2c(O)n(Cc3ccccc3)c(=S)[nH]c2=O)c(OC)c1 | ? | . | 1.2µM* | . | ? | ?
Cc1ccc2oc(-c3ccc(Cl)cc3)c(O)c(=O)c2c1 | . | 29.4% | ? | . | . | .
[O-]/[N+](=C/c1cccnc1)c1ccc(Br)cc1 | ? | 12.6µM* | -4.2%[2.3 µM] | 0.3% | 5.62µM* | 2.82µM*
Nc1c2c(nc3sc4c(c13)CCCCC4)CCCC2 | -5.2% | 11.2µM* | 6.01µM* | -11.9% | 3.98µM* | ?
Cc1ccc(OP(=O)(Oc2ccc(C)cc2)Oc2ccc(C)cc2)cc1 | . | -10.3% | . | . | . | .
O=C(CSc1ccc(-c2ccco2)nn1)Nc1ccccc1 | -1.2% | -21.0% | ? | 0.9% | 2.7% | 17.7%
C=CCc1ccc(OC(=O)NC2CCCCC2)c(OC)c1 | ? | . | 10.7µM* | . | ? | 3.55µM*
COc1ccc(NC(=O)[C@@H](NC(=O)N2C[C@H]3C[C@@H](C2)c2cccc(=O)n2C3)C(C)C)cc1 | 9.7% | . | -7.1% | . | 3.5% | -2.3%
O=c1c2ccccc2nc(/C=C/c2cccnc2)n1Cc1ccccc1 | -5.0% | . | 26.9µM* | -1.0% | -3.9% | -5.0%
CCOC(=O)c1sc(=NC(=O)c2ccc(C)c(C)c2)n(C)c1C | 11.6µM* | -42.2% | ? | 0.2% | 3.16µM* | 2µM*
CCN1C(=O)C(=Cc2cc(C)n(C3CC3)c2C)C(=O)N(CC)C1=S | 2.4% | 0.2% | -2.3% | -2.9% | -4.0% | -0.5%
COc1cc2[nH]c(=O)n(Cc3ccc(C(=O)NC4CCCC4)cc3)c(=O)c2cc1OC | ? | -3.3% | 6.5% | 0.3% | -0.7% | -1.0%
Oc1c(Cl)cc(Cl)cc1Cl | . | -1.1% | . | . | . | .
N#CC(=Cc1ccc(O)c(O)c1)C(N)=S | . | 25.0% | . | -6.6% | . | .
N#Cc1c(/N=C/C2C(=O)NC(=S)NC2=O)sc2c1CCCC2 | 2.1% | 3.3% | ? | -0.7% | -0.7% | -15.3%
Oc1c(Cl)c(Cl)c(Cl)c(Cl)c1Cl (tested in a mixture with another compound) | . | -16.2%[9.22 µM] | . | -2.9%[7.66 µM] | . | .
Cn1c(NN=O)nc2ccccc21 | ? | . | 23.9µM* | -0.7% | -12.7% | -44.3%
O=C(Oc1ccc2cc(Br)ccc2c1)N1CCCCCC1 | 23.1µM* | ? | 6.75µM* | -1.9% | ? | 3.98µM*
CN1CCc2cc3c(c4c2C1Cc1ccccc1-4)OCO3 (configuration not stated) | -5.6% | . | -1.1% | . | 8.8% | 6.31µM*
O=C(O)/C=C\c1ccc[c]([Sb])c1 | . | -13.6%[9.22 µM] | . | -5.1%[7.66 µM] | . | .
O=C1/C(=C/c2ccc(F)cc2)Oc2cc(OC(=O)N3CCOCC3)ccc21 | 4.1% | . | 5.36µM* | . | 26.8% | 21.9%
O=C(Nc1ccccc1OC(=O)N1CCCCC1)N1CCCCC1 | -0.8% | -3.7% | -2.0% | 0.1% | 7.9% | -2.7%
Cc1cc(C(=O)N=Nc2c(O)n(C)c3ccccc23)c(C)o1 | 7.31µM* | 7.08µM* | 2.69µM* | ? | 2.51µM* | 3.55µM*
c1ccc(C[N+]23CN4CN(CN(C4)C2)C3)cc1 | . | -22.4%[9.22 µM] | . | -0.3%[7.66 µM] | . | .
O=C(CN1C(=O)S/C(=C\C=C\c2ccccc2)C1=O)Nc1ccccc1C(=O)O | 3.2% | . | 26.9µM* | . | 0.5% | 10.5%
CCCC[N+](=O)[O-] | . | 0.6% | . | . | . | .
COC(=O)C(O)(c1ccc(NC(=O)c2ccccc2)cc1)C(F)(F)F (configuration not stated) | 8.5% | . | 19µM* | . | ? | ?
N#CCc1ccccc1 | . | 0.0% | . | . | . | .
O=C(Nc1ccccc1Cl)OC1CN2CCC1CC2 (configuration not stated) | 1.5% | . | -6.6% | . | -0.8% | -1.6%
